PubChem BioAssay (NCATS)
Records with an inconclusive call do not appear. Unmarked numbers belong to inactive results. Calls of active or inactive are those of the source. Calls follow the shape of the full dose curve.

These compounds were tested against Atrial natriuretic peptide receptor 2 (Homo sapiens) (UniProt P20594) (assay: Natriuretic polypeptide receptor (hNpr2) antagonism - Pilot subtype selectivity assay (AID 1347050)). Conditions: NPR2-expressing cells, cGMP antagonist-mode read-out; series mostly up to 38.3 µM; activity change, negative = inhibition: at the top concentration.
Protocol: F. Fan, B. F. Binkowski, B. L. Butler, P. F. Stecha, M. K. Lewis, K. V. Wood, Novel genetically encoded biosensors using firefly luciferase. ACS Chem Biol 3, 346-351 (2008).
PROTOCOL TABLE (as described by Inglese J, Shamu CE and Guy RK. 2007)
SEQUENCE No. (e.g., 1, 2, 3, etc.); […] (e.g., Cells, Incubation, Reagent, etc.); VALUE and DESCRIPTION.
1. Cells. Seed 1500 HEK293 cGMP-sensor cells expressing hNpr2 per well in 4uL into Greiner 1536-well white/solid bottom high base, TC plates.
2. Incubation. Incubate plated cells at 37C in 5% CO2, 95% RH overnight.
3. Reagent. Add 1uL per well GloSensor reagent from Promega (2% final concentration) or CO2 independent media vehicle control to respective columns of Greiner 1536-well plates.
4. Incubation. Incubate plated cells at ambient temperature for 2 h., protect from light.
5. Compounds. Library compounds and DMSO vehicle control added at 23nL per well, transferred by Pin Tool.
6. Incubation. Incubate plated cells for 30 min. at ambient temperature, protect from light.
7. Detector. GloSensor baseline pre-read luminescence measured using CCD-based camera (Viewlux).
8. Compound. Add 1uL of hNppC peptide to 1 nM final concentration to stimulate hNpr2 or CO2 independent media as vehicle control.
9. Incubation. Incubate treated cells at ambient temperature for 20 min., protect from light.
10. Detector. GloSensor post-hNppC luminescence measured using CCD-based camera (Viewlux).
NOTES (numbers refer to Sequence numbers above)
1. HEK293 cells expressing hNpr2 and GIP/pGS-40F were grown to 85-95% confluence (48-72 h) in T175 culture flasks (CO2 independent media supplemented with 10% FBS, 1% Pen/Strep antibiotics, and 1 ug/mL puromycin). Trypsinize and harvest cells from T175 culture flasks and filter through 40 um cell strainer. Cells counted with Invitrogen Countess (30,000,000 - 50,000,000 cells/flask). Cells diluted to a final concentration of 375 cells/uL in CO2 independent media and a Millipore multidrop used to dispense 1500 cells per well (4uL/well) into 9 x1536-well Greiner White/Solid bottom, high base tissue-culture treated (TC) plates and one Aurora 1536-well Black/Clear bottom, low base, TC plate (for visual inspection of cell health throughout the duration of the assay).
2. Cells incubated for 24 h. at 37C in 95% RH incubator with metal lid having gas-exchange holes.
3. Prepare GloSensor Reagent (Promega): Reconstitute GloSensor luciferase substrate by adding 8.2mL Hepes buffer to 250mg substrate, mix well, protect from light and stored at -80C. Prepare a fresh 12% GloSensor solution in CO2 independent supplemented plating media (see above). Mix well and store at ambient temperature, protected from light. 1uL 12% GloSensor Luciferase Reagent added (2% final concentration) to respective columns of 9 x 1536-well Greiner plate with BioRaptr, 1uL CO2 independent plating media added to respective columns as vehicle control with BioRaptr.
4. Cells incubated for 2 h. at ambient temperature, protected from light with metal lid having gas-exchange holes.
5. 23nL of LOPAC1280 library compounds (7 plates) or DMSO vehicle control transferred to 9 Greiner white/solid bottom high base, TC plates in 7 interplate 1:5 titrations (see Yasgar, A. et al. 2008) with Pintool. Two of the 9 plates are DMSO-only in compound field at beginning and end of compound library-treated plates.
6. Cells incubated for 30-50 min. at ambient temperature protected from light with metal lid having gas-exchange holes.
7. Read cellular baseline GloSensor luminescence in presence of test library compounds on the ViewLux [Exposure = 10 s.; Gain = High; Speed = Slow; and Binning = 2X.]
8. hNppC peptide agonist solution prepared at 1 mM (in H2O) stock concentration. From this a working dilution was prepared at 6 nM in CO2 Independent media. […]
% is scaled to controls: 0 for no effect and ±100 for the full control effect; potency is read from the fitted curve at half-maximal effect.

Atrial natriuretic peptide receptor 2 (Homo sapiens), sequence (P20594 whole entry, looked up): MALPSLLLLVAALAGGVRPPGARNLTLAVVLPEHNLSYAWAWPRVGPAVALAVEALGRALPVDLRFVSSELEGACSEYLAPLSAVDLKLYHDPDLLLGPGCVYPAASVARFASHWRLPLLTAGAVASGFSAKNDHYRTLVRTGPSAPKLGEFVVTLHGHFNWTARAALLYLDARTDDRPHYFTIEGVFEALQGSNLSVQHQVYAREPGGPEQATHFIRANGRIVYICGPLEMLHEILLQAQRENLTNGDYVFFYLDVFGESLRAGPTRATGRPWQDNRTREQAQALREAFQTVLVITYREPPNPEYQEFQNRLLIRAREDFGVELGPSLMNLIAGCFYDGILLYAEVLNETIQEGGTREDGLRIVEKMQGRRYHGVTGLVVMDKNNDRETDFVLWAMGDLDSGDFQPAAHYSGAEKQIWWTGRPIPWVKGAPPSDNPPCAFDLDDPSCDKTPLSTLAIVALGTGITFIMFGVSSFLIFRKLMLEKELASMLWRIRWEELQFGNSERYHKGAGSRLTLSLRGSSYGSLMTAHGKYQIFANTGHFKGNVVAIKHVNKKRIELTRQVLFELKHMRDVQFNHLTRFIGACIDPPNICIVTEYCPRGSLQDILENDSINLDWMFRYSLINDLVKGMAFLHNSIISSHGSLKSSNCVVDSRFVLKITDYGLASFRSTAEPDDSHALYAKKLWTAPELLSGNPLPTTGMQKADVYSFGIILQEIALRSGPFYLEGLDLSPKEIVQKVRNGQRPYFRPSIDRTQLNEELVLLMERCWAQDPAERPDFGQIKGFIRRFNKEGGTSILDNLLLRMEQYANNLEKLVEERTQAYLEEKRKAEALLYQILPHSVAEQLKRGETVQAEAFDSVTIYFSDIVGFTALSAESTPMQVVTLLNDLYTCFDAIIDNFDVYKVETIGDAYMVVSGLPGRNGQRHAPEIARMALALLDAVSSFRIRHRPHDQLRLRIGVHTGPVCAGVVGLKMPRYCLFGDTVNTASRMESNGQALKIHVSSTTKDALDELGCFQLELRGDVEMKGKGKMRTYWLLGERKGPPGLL

Row | SMILES | activity change, negative = inhibition [%] | Potency
1 | COc1ccc(CCN(C)CCc2ccc(OC)c(OC)c2)cc1OC | -0.196 | –
2 | c1ccc2nc(C3=NCCN3)ccc2c1 | -4.28 | –
3 | O=C1OC(=O)C2C3CCC(O3)C12 (stereo not given) | -7.82 | –
4 | N#Cc1cc([N+](=O)[O-])c2sc(C(N)=O)[n+]([O-])c2c1 | -2.66 | –
5 | CC(C)NCC(O)COc1ccc(CC(N)=O)cc1 (stereo not given) | -25.3 | –
6 | COC1(C2=NCCN2)COc2ccccc2O1 (stereo not given) | -0.893 | –
7 | O=C(O)C1CCCNC1 (stereo not given) | -2.87 | –
8 | CN1CCCC1CCOC(C)(c1ccccc1)c1ccc(Cl)cc1 (stereo not given) | – | 11.7 µM (active)
9 | NC1CONC1=O (stereo not given) | 7.59 | –
10 | COc1ccc2c(c1)c(CC(=O)O)c(C)n2C(=O)c1ccccc1 | -0.856 | –
11 | CCn1c(=O)[nH]c2cc(Cl)c(Cl)cc21 | -0.134 | –
12 | CC(=O)N[C@@H](Cc1c[nH]c2ccccc12)C(=O)OCc1cc(C(F)(F)F)cc(C(F)(F)F)c1 | -7.17 | –
13 | O=C(O)c1ccccc1Nc1ccccc1 | -14.5 | –
14 | OC[C@H]1NC[C@@H](O)[C@@H]1O | 3.3 | –
15 | C=CCNc1ncnc2ccc(Br)cc12 | 12.5 | –
16 | CN1CC(O)C(O)C(O)C1CO (stereo not given) | -0.21 | –
17 | NC/C=C\C(=O)O | -14.9 | –
18 | N[C@@H](Cc1ccc(O)c(I)c1)C(=O)O | 8.23 | –
19 | CC(=O)[C@H]1CCC2C3CC=C4C[C@@H](OS(=O)(=O)O)CC[C@]4(C)C3CC[C@@]21C (stereo not given in full) | 0 | –
20 | N[C@H](C(=O)O)[C@H](O)C(=O)O | 10.5 | –

Row | SMILES | activity change, negative = inhibition [%] | Potency
21 | Oc1ccc(Cn2cc[nH]c2=S)cc1 | -1.69 | –
22 | C[C@H](NC(=O)/C(C#N)=C/c1ccc(O)c(O)c1)c1ccccc1 | -3.25 | –
23 | CN(C)C(=O)/N=N/C(=O)N(C)C | 1.23 | –
24 | NC1(C(=O)O)CCc2cc(C(=O)O)ccc21 (stereo not given) | -0.946 | –
25 | N=C(N)SCCc1cnc[nH]1 | 7.97 | –
26 | CN[C@H](CC(=O)O)C(=O)O | 2.32 | –
27 | O=C(O)Cc1c[nH]c2ccc(O)cc12 | 2 | –
28 | Clc1nccc2c1ccc1ccccc12 | 5.21 | –
29 | CSC(=N)N | -1.75 | –
30 | C[C@](Cc1ccc(O)c(O)c1)(NN)C(=O)O | 15.5 | –
31 | CCCCCCCCCC[Si](C)(C)CCC(=O)NC(Cc1ccc(C)cc1)c1ccccc1 (stereo not given) | 5.17 | –
32 | NC1(C(=O)O)CC1 | -4.09 | –
33 | CCCn1c(=O)c2c(ncn2C)n(CCC)c1=O | -4.1 | –
34 | NCCS(=O)O | -2.52 | –
35 | C[C@]12C=CC(=O)C=C1CC[C@@H]1C2=CC[C@]2(C)[C@@H](C(=O)CN3CCN(c4cc(N5CCCC5)nc(N5CCCC5)n4)CC3)CC[C@@H]12 | 5.28 | –
36 | CCCCCC(O)CCCC(=O)O (stereo not given) | 9.51 | –
37 | Nc1ccc(-c2ccc3ccccc3n2)cc1 | – | 16.5 µM (active)
38 | O=c1[nH]ccc2c(O)cccc12 | -2.67 | –
39 | O=C(O)C1=CCCNC1 | 0.669 | –
40 | O=C(O)C1CCNCC1 | -3.4 | –
